# Most compounds without a hit are left out; they make up all but 7.5% or so of the library.
# ELG1 genotox = induces genotoxicity in HEK293T cells with luciferase-tagged ELG1. HEK293T ELG1-luciferase reporter, luminescence, 16 h. Potency, µM (highest dose often 46 µM), inactives show top-dose activity change, positive = activation, usual class: activators. 330,000 compounds, 1.3% hits; also: % of control where 0% means no effect; nearly all actives have a fitted effect of over 60% in size
#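 Genotoxicity was scored as increased ELG1-luciferase reporter signal, measured by ONE-Glo luminescence (30 min, room temperature). Compound or vehicle exposure of the HEK293T reporter cells lasted 16 hr at 37°C.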
# Rab9 prom act = activators of Rab9 promoter | Huh7 Rab9 promoter-luciferase reporter, luminescence, 24 h | Potency, µM (titrated, usually from 9.22 µM), for the others: top-dose activation, negative = inhibition, usual class: activators | 320,000 compounds, 2.8% hits | AID 485297; also: % of control where 0% means no effect; nearly all actives have a fitted effect of over 60% in size
#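 Luminescence from Amplite-detected luciferase (10 minutes, ambient) reports Rab9 promoter activation. Before that, stable Rab9-luciferase Huh7 cells (1500/well, reduced-serum OP-MEM I plus 10% FBS) were exposed to compound for 24 hours at 37C.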
# SMN2 splice enh = increases expression of the SMN2 splice variant; 210,000 compounds, 2.8% hits; HEK293 SMN2-luciferase splicing reporter, luminescence, 30-36 h; Potency, µM (series often up to 46.1 µM), for inactives: top-dose activity change, positive = activation, actives largely listed as activators; AID 1458; also: % of control where 0% means no effect; nearly all actives have a fitted effect of over 55% in size
#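 HEK293 cells carry an SMN2 […]–luciferase reporter in which exon 7 inclusion puts luciferase in frame. Cells were plated 10-12 h before compound addition, then incubated 30-36 h at 37C. ONE-Glo luminescence was read; sodium butyrate at 4.5 mM final served as control.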
# FLuc modulator = firefly luciferase modulation, counter-screen for miR-21 project; 360,000 compounds, 6.9% hits; P08659; purified FLuc, Km substrates, luminescence inhibition; Potency, µM (titrated, usually from 57.5 µM), without a hit: at the top dose activity change, negative = inhibition, actives largely listed as inhibitors;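 also: plate controls were vehicle for no effect and reference inhibitor for full effect; nearly all actives have a fitted effect of over 55% in size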
# Target sequence (P08659 whole entry, looked up): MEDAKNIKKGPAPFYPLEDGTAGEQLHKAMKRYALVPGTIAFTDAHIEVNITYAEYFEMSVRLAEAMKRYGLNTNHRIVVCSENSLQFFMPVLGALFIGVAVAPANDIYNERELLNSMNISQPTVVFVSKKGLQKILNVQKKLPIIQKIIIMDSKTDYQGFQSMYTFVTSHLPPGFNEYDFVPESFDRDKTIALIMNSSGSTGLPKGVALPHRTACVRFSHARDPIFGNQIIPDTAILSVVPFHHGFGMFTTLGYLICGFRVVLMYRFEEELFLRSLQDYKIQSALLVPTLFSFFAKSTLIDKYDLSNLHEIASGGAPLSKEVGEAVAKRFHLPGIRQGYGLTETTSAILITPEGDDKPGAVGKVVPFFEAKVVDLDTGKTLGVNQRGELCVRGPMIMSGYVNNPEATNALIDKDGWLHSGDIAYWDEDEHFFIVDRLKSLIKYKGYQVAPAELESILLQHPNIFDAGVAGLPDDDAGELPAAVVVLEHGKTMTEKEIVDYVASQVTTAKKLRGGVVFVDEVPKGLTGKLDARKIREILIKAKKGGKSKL
#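 Biochemical qHTS of compounds, final roughly 60 µM downward over six points, against 10 nM purified firefly luciferase using Km concentrations of substrates (10 uM D-luciferin, 10 uM ATP) in Tris acetate pH 7.5 buffer; luminescence output.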
# NPC1 prom act = NPC1 promoter activation | Huh7 NPC1 promoter luciferase reporter, 24 h | Potency, µM (titrated, usually from 9.22 µM), inactives show top-dose activation, most hits filed as activators | 320,000 compounds, 2.4% hits; also: % of control where 0% means no effect; nearly all actives have a fitted effect of over 60% in size
#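 NPC1 promoter–luciferase Huh7 cells; 24 h compound; luminescence.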
# KinaseGlo FLuc = Kinase-Glo luciferase inhibition (counter-screen). Kinase-Glo luciferase, ATP luminescence, 8 min. Potency, µM (series often up to 38.3 µM), for inactives: top-dose activity change, negative = inhibition, actives largely listed as inhibitors. 200,000 compounds, 0.28% hits. AID 1379; also: % is scaled to controls: 0 for no effect and ±100 for the full control effect; nearly all actives have a fitted effect of over 60% in size
#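 Compounds were added to a substrate mix at pH 7.2 (50 mM imidazole, 10 uM ATP, within the enzyme's linear range), followed by Kinase-Glo detection reagent; luminescence was measured after 8 minutes at ambient temperature.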
# An asterisk follows results filed as active; ? = inconclusive; nt = no result given. Calls follow the shape of the dose curve; as a rule, active = well fitted curve in the direction sought with a large enough effect; inconclusive = small, poorly fitted or top-dose-only effect, or another doubt; inactive = no such curve, though single readings can be large; an effect the other way counts as inactive or inconclusive. Potency is read from the fitted curve at half-maximal effect.
SMILES,ELG1 genotox,Rab9 prom act,SMN2 splice enh,FLuc modulator,NPC1 prom act,KinaseGlo FLuc
O=C(CNC(=O)c1ccc(Cl)cc1Cl)OCc1cn2cc(Br)ccc2n1,1%,nt,nt,nt,nt,nt
COc1ccc(-c2cc3nc4n(c(=O)c3s2)CCC4)cc1,0.13µM*,0.5µM*,0.63µM*,0.6µM*,0.45µM*,?
O=C1COc2ccc(-c3csc(NCCc4ccccc4)n3)cc2N1,-7%,0%,-51%,27µM*,-1%,1%
CCOc1ccccc1NC(=O)Nc1ccc2c(c1)OCO2,11%,?,nt,21µM*,26%,nt
COc1ccc(OC)c(/C=C2\SC(=S)N(N3CCOCC3)C2=O)c1,-1%,16%,nt,-18%,-1%,nt
O=C(O)c1ccc(N/N=C/c2ccc(OC(=O)c3ccccc3Cl)cc2)cc1,?,?,-28%,1.9µM*,?,2%
O=C(Nc1ccc(NC(=O)c2cccs2)cc1)c1cccs1,?,?,nt,-1%,?,nt
COc1ccc(C(=O)Nc2ccc(NC(=O)c3cccs3)cc2)cc1OC,nt,nt,-3%,0%,nt,nt
Cc1ccc(/C=C/C(=O)c2ccccc2O)cc1,?,20%,nt,1.2µM*,18%,nt
Cc1ccc(C(=O)NNC(=O)CSc2nnc(C(C)C)n2C)cc1,0%,-4%,nt,1%,0%,nt
CN(C)c1ccc(C#Cc2ccc3cc(CCO)oc(=O)c3c2)cc1,17%,?,nt,1.3µM*,4µM*,nt
COc1ccc(CCNc2nc(-c3ccc(NC(C)=O)cc3)cs2)cc1OC,-20%,0%,-44%,?,0%,-1%
O=C(Nc1nc(-c2nc3ccccc3s2)cs1)c1ccco1,?,?,22µM*,?,?,-1%
CCC(C(=O)NCc1ccccc1)n1nc(C)c2sc3ccccc3c2c1=O (stereo not drawn),nt,nt,nt,2%,nt,nt
Cc1cc(C=O)c(O)cc1O,2%,-1%,nt,-1%,3%,nt
O=C(NNC(=O)c1cc2ccccc2cc1O)NC1CCCCC1,3%,16%,nt,-3%,9%,nt
O=C(COc1ccccc1)Nc1nc(-c2cccs2)cs1,7%,-1%,-10%,?,7%,0%
Cc1ccc(-c2csc(N3CCC(C(N)=O)CC3)n2)cc1,8%,2µM*,nt,11µM*,1.3µM*,nt
CCc1ccc(NC(=O)c2ccc3c(c2)N(Cc2ccc(C)cc2)CCS3)cc1,nt,nt,25µM*,?,nt,nt
Cc1cc(=O)n2cc(-c3ccccc3)nc2[nH]1,12%,23%,nt,12µM*,26%,-3%
O=C(CSc1nnc(-c2ccc(O)cc2)o1)Nc1ccc2c(c1)OCCO2,15%,4µM*,16µM*,?,3.2µM*,-1%
COc1ccc(C(CNc2ccc(S(C)(=O)=O)cc2[N+](=O)[O-])N(C)C)cc1OC (stereo not drawn),-3%,-2%,nt,1%,0%,nt
c1csc(-c2nc(-c3ccc(-c4ccon4)s3)no2)c1,2.3µM*,0.35µM*,nt,0.6µM*,0.56µM*,nt
O=C(N/N=C/c1ccccn1)c1ccc2nc[nH]c2c1,-12%,3%,nt,?,21%,nt
O=C(c1cc(-c2ccc3c(c2)OCO3)on1)N1CCN(c2ccccc2)CC1,?,?,-27%,3.8µM*,2.8µM*,-21%
O=C(c1cc(-c2ccc(Br)cc2)on1)N1CCCC1,2.1µM*,0.5µM*,nt,1.5µM*,0.63µM*,nt
Cc1cc(C)c2cc(C(=O)Nc3ccc4c(c3)OCO4)[nH]c2c1,0%,12%,nt,?,2%,nt
Cc1ccc(C)n1-c1c(C(=O)NCC(C)c2ccccc2)sc2ncccc12 (stereo not drawn),nt,nt,nt,0%,nt,nt
O=C1CC(N2CCN(c3nc4ccccc4s3)CC2)C(=O)N1c1ccc(F)cc1 (stereo not drawn),1%,1%,12%,-1%,3%,0%
